This is a sample that favours compounds with a hit; in the whole collection about 21% have one here.
Shiga inhibitor – inhibitors of Shiga toxin in Vero cells | Vero cells, Shiga toxin protein synthesis inhibition reporter | inhibition, % at 38.7 µM | 290,000 compounds, 9.2% hits | AID 2315; in the data active means inhibition mostly above about 28%, no sharp cut-off; inactive means mostly below about 43%
NS1 function inh – blocks influenza NS1 protein function; Potency, µM (titrated, usually from 46.1 µM); 270,000 compounds, 0.4% hits; AID 2326; calls by dose curve; further: actives are rising curves; nearly all actives have a fitted effect of over 50% in size
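OD600 was taken as the measure of yeast growth restored by compound in an NS1-expressing S. cerevisiae strain. Cells had been washed out of glucose medium and diluted 1:100 into galactose -URA medium, pH 6.0.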
Sm TGR inh – S. mansoni TGR enzyme inhibition; Potency, µM (series often up to 114 µM), actives largely listed as inhibitors; purified TGR, DTNB reduction, TNB absorbance 405 nm; Q962Y6; 360,000 compounds, 3% hits; further: nearly all actives have a fitted effect of over 60% in size
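First, TGR (20 nM dispensed) and NADPH were mixed with compound. Second, a 15 min room-temperature incubation followed. Third, further NADPH and then DTNB were added to start the reaction. Finally, TNB absorbance was monitored kinetically.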
Pf growth 96h – inhibits malaria parasite growth, 96 h | P. falciparum luciferase reporter growth, 96 h | Potency, µM (highest dose often 28.7 µM), actives largely listed as inhibitors | 320,000 compounds, 6.9% hits | AID 504834
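Delayed-death screen, second-generation endpoint: infected erythrocytes, 2% hematocrit, 0.05% parasitemia final; 96 hours at 37 C, 5% CO2; luciferase detection reagent; luminescence decrease equals reduced growth.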
Cycloheximide cs – counter-screen for Shiga toxin inhibitors: cycloheximide protein synthesis inhibition; cell reporter, cycloheximide protein synthesis inhibition counterscreen; max response, %; 300,000 compounds, 12% hits; AID 2314; in the data active means max response mostly above about 13%, no sharp cut-off; inactive means mostly below about 14%; further: read at 38.3 µM for the half of the compounds with a filed dose
Pf growth 48h – inhibits P. falciparum growth in the first generation, 48 h. 310,000 compounds, 5.9% hits. P. falciparum luciferase growth in erythrocytes, 48 h. Potency, µM (highest dose often 28.7 µM), hits mostly inhibitors. AID 504832
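First compound was added to culture medium, then infected red cells at 0.1% parasitemia and 2% hematocrit (final). After incubation at 37 C under 5% CO2, luciferase detection reagent was dispensed and light output recorded.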
NS1 inh valid – influenza NS1 function inhibition validation; shares compounds with NS1 function inh; influenza NS1 function cell assay, 15-point titration; activity change, negative = inhibition, % at 32.9 µM; 1,400 tested, under 10 active; calls by dose curve
Flu PR8 replic – reduces influenza A/PR/8/34 replication in MDCK cells; virus titer (log TCID50), log10 TCID50 at 5 µM; 95 compounds, 30% hits; AID 504647; MDCK infected influenza A/PR/8/34, virus titer TCID50; hits give low values; shares compounds with NS1 function inh; call rule not given here
Hits are given with their value; . = inactive; ? = inconclusive; / = not tested or not shown; [ ] = dose if it differs, or a comment. Unless noted, the call rests on the fitted dose curve; in most records, active means well fitted curve in the direction sought with a large enough effect; inconclusive means small, poorly fitted or top-dose-only effect, or another doubt; inactive means no such curve, though single readings can be large; an effect the other way counts as inactive or inconclusive.

SMILES | Shiga inhibitor | NS1 function inh | Sm TGR inh | Pf growth 96h | Cycloheximide cs | Pf growth 48h | NS1 inh valid | others
CCN(CC)C(=O)CSC1=Nc2ccccc2C2=NC(c3ccccc3)C(=O)N12 (centres undefined) | . | 2.8µM | . | / | . | / | .
Cc1ccccc1N=C1SC(CC(=O)Nc2ccc3ccccc3c2)C(=O)N1Cc1ccccn1 (centres undefined) | . | 14µM | . | 3.7µM | 29 | 1.2µM | .
COc1cc(NC(=O)CN(C)C2CCCCC2)c(C)cc1[N+](=O)[O-] | . | . | . | ? | . | . | /
CCOC(=O)CNC(=O)N1CCc2ccc(NC(=O)c3ccccc3OC)cc2C1 | . | . | . | . | . | ? | /
O=C(O)c1ccc2c(=O)n3c(nc2c1)/C(=C/c1ccccc1Br)CC3 | . | . | . | . | . | . | /
Cc1ccc(C(=O)N/N=C/c2cc(C)n(-c3ccc(Br)cc3)c2C)cc1[N+](=O)[O-] | . | 10µM | . | . | . | . | . | Flu PR8 replic=.
CC(=O)c1c(C)[nH]c(C(=O)OCC(=O)N2CCc3ccccc32)c1C | . | 4.5µM | . | . | 24 | . | .
CCCCC1=CC2=CC(=O)C(C)(OC(=O)CC)C(=O)C2=CN1CCc1ccccn1 (centres undefined) | . | ? | . | ? | . | ? | .
Cc1ccc(C(=O)Nc2nnc(S(=O)(=O)N(C)Cc3ccco3)s2)cc1 | / | / | . | / | / | / | /
COc1ccc(CC(=O)NCC2CCCN(Cc3cccc(C(F)(F)F)c3)C2)cc1 (centres undefined) | . | . | . | . | . | . | /
CCCCCNC(=O)C1CC(=O)OC12CCCCC2 (centres undefined) | . | . | . | ? | . | . | /
CC1=C/C(=N/O)C([C@H]2C=C(C)CC(C)(C)[C@@H]2O)C(C)(C)C1 (some centres undefined) | / | . | / | / | / | / | /
Cc1cc2nn(-c3ccccc3)nc2cc1NC(=O)Cc1ccc(Cl)cc1 | / | / | . | / | / | / | /
O=C(NC1CC1)c1ccc(CS(=O)(=O)c2c(Cl)cccc2Cl)o1 | . | 4.47µM | ? | . | . | / | .
COc1ccc(-c2ccc(-c3nc4c(c(=O)[nH]c(=O)n4Cc4ccccc4)n3C)o2)c([N+](=O)[O-])c1 | . | 3.55µM | . | ? | . | ? | .
O=C(O)CONC(=O)c1cc(OCC(F)(F)F)ccc1OCC(F)(F)F | . | . | . | . | . | . | /
O=C(Nc1cccc(Cl)c1)Nc1ccc(Cl)cn1 | . | . | . | / | . | / | /
O=C(CSCC(=O)N1CCCc2ccccc21)Nc1nc(-c2ccccc2)cs1 | . | 20µM | . | . | 18.4 | . | .
CCOc1ccc(NC(=O)C2Cc3ccccc3CN2S(=O)(=O)CC)cc1 (centres undefined) | . | / | . | ? | . | ? | /
CCCn1c(C)cc(/C=C(\C#N)C(=O)OCC(=O)NC(=O)NC(C)(C)C)c1C | . | 3.2µM | . | / | . | . | .
Cc1ccc2ncnc(NCCC(=O)O)c2c1 | . | . | . | . | . | . | /
O=C(NCc1ccccc1)c1cccc(OCC(=O)N2CCN(C(=O)c3ccco3)CC2)c1 | . | ? | . | / | . | . | .
c1ccc(-n2cnc3cc(NCc4ccncc4)ccc32)cc1 | 90.6 | ? | . | ? | 27.5 | ? | .
Cc1ccc(C(=O)Nc2ccccc2C(=O)NCc2ccco2)cc1S(=O)(=O)N1CCCCC1 | 52.3 | 10µM | . | . | 31.2 | 6.57µM | .
O=C(O)CCC(NC(=S)Nc1ccccc1)C(=O)O (centres undefined) | . | . | . | . | . | . | /
SMILES | Shiga inhibitor | NS1 function inh | Sm TGR inh | Pf growth 96h | Cycloheximide cs | Pf growth 48h | NS1 inh valid | others
CCOC(=O)c1c(Oc2ccc(OC)cc2)nnc(-c2ccccc2)c1-c1ccccc1 | / | / | . | / | / | / | /
COc1cccc(NC(=O)CC2S/C(=N\S(=O)(=O)c3ccccc3)N(c3ccccc3)C2=O)c1 (centres undefined) | . | 10µM | . | . | . | . | .
O=C(Nc1ccc(O)c(-c2nc3ccccc3o2)c1)c1ccco1 | / | / | . | / | / | / | /
CCCCn1c(N)c(N(CC(C)C)C(=O)CSc2n[nH]c(-c3ccc(C)cc3)n2)c(=O)[nH]c1=O | / | / | . | ? | / | ? | /
Nc1c(-c2ccccc2)c(CN2CCOCC2)nn1-c1ccccc1 | . | . | . | ? | . | . | /
COc1ccccc1/C=C1\SC(=O)N(CCC(=O)NCCCn2ccnc2)C1=O | . | . | . | ? | . | . | /
COc1ccc(NS(=O)(=O)c2cccc(N/C(=N\S(=O)(=O)c3ccccc3)c3ccc(F)cc3)c2)cc1 | . | 11µM | . | ? | . | ? | .
COc1cc(/C=N/NC(=O)C(=O)/C=C2\NC3(CCCC3)Cc3ccccc32)ccc1O | . | . | . | ? | . | ? | /
CC(=O)c1cccc(NC(=O)Nc2sc3nc4n(c(=O)c3c2C)CCC(C)CC4)c1 (centres undefined) | / | / | . | / | / | / | /
CCOc1cc(C2C(C(=O)OC)=C(C)N=C3SC(C)C(=O)N32)ccc1OC(C)=O (centres undefined) | . | ? | . | / | . | . | /
Clc1ccc(CSc2nc3ncccc3[nH]2)cc1 | / | / | . | / | / | / | /
COC(=O)CCCC1=CC2=CC(=O)C(C)(OC(=O)c3cccs3)C(=O)C2=CN1CCc1ccccn1 (centres undefined) | . | . | . | ? | . | ? | /
CCOC(=O)c1sc(N2C(=O)C(O)=C(C(=O)c3ccco3)C2c2cccc([N+](=O)[O-])c2)nc1C (centres undefined) | . | ? | . | . | . | . | /
COc1ccc([C@H]2[C@H](C(=O)C(C)(C)C)N3N=Cc4ccccc4C3[C@]23N=C(c2ccccc2)OC3=O)cc1 (some centres undefined) | . | 2µM | . | 9.28µM | . | 13.1µM | .
O=C(c1ccco1)N1CCN(c2ccnc3cc(Cl)ccc23)CC1 | . | . | / | . | . | ? | /
N=c1c2c(ncn1CCCO)Oc1cc(O)ccc1C2c1ccccc1 (centres undefined) | . | . | . | ? | . | ? | /
COc1ccc(OC)c(S(=O)(=O)n2nnc3ccccc32)c1 | . | ? | . | ? | . | . | .
O=C(O)CCC(=O)N1CCc2cc(S(=O)(=O)NC3CCCc4ccccc43)ccc21 (centres undefined) | . | 3.5µM | . | ? | . | ? | .
COc1ccc(CNC(=S)Nc2cccc(OC)c2)cc1 | . | . | . | ? | . | . | /
CCC(C)NC(=O)COC(=O)Cc1sc(N)nc1-c1ccc(C)cc1 (centres undefined) | . | 1.1µM | . | . | . | . | .
CCc1cc2c(-c3ccccc3)cc(=O)oc2cc1OC(C)C(=O)O (centres undefined) | . | 10µM | . | ? | . | . | .
CCOC(=O)c1ccc(NC(=O)C(CC)Sc2nc3ncccc3o2)cc1 (centres undefined) | / | / | . | / | / | / | /
O=C(COc1ccc(Cl)cc1Cl)N1CCCCCC1 | . | . | .[11.4 µM] | . | . | / | /

Screens deposited in PubChem BioAssay by National Center for Advancing Translational Sciences (NCATS).
